From publication PMC4336329 (PLoS ONE, 2015) come the findings set out here.

Each structure is given as a SMILES string. The campaign covered roughly 310,000 compounds. About 14,000 (4.5%) showed an effect of 50% or more. Effects have a minus sign here. The sample as a whole holds a higher share of strong results than the screen did.
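Also: peak tail current of the secondary pulse compared with the same well before compound.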

human ether-à-go-go-related gene (hERG) potassium channel, sequence (Q12809 whole entry, looked up): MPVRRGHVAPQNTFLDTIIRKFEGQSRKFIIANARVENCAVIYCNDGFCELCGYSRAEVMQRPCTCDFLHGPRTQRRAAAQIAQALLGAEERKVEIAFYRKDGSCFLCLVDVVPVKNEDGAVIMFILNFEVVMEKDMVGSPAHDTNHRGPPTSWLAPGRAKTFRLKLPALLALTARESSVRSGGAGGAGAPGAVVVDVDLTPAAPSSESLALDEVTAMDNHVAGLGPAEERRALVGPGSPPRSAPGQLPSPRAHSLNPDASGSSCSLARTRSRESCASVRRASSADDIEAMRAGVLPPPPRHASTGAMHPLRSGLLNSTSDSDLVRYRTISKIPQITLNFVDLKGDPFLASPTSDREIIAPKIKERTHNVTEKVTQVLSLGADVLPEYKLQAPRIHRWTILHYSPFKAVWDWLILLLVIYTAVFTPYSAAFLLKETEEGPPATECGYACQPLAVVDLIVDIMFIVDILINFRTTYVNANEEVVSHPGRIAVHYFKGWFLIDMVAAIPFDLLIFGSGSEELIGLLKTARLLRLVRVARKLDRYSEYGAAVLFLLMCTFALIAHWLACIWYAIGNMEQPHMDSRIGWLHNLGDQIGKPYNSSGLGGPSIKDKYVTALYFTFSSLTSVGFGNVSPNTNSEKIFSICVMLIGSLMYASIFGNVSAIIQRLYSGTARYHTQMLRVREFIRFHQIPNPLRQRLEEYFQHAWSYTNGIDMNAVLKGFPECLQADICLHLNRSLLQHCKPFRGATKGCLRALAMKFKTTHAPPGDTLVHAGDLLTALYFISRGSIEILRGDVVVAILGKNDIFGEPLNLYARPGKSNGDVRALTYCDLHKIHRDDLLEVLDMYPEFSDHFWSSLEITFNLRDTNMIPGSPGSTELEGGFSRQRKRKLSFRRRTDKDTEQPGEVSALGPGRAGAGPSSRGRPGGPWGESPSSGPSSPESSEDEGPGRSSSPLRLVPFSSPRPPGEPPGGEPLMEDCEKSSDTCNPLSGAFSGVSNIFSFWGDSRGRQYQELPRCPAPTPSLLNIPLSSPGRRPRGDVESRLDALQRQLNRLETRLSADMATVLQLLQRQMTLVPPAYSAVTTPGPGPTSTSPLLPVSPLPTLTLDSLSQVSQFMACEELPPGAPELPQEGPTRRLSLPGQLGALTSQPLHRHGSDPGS

The assay addresses human ether-à-go-go-related gene (hERG) potassium channel (human, UniProt Q12809). The assay can be described thus: primary screen, population patch clamp on CHO cells stably expressing hERG; higher = less effect of the substance.
Take `Cc1cc(C)nc(NC2=NCC(=O)N2CCc2c[nH]c3ccccc23)n1`: the “hERG current change (%, negative = inhibition) at 10uM” value is listed as -2.13%. As for `O=C(COc1ccccc1)NCC(c1ccco1)N1CCN(c2ccc(F)cc2)CC1` (centres unmarked), the figure is -41%; as for `COc1ccc([C@H]2CC(=O)C=C(c3cccc(OCc4ccccc4)c3)C2)cc1`, 10.8%; as for `O=C(CN1CCN(Cc2ccccc2)C1=O)NCc1cccs1`, 1.2%. As to `Cc1nc2cc(C(F)(F)F)ccc2n1C1CCN(CC(=O)N2CCOCC2)CC1`, the “hERG current change (%, negative = inhibition) at 10uM” value worked out at -44.4%.

For the compound `Nc1nc(CSC(=S)N2CCN(c3ccccc3)CC2)nc(Nc2ccccc2)n1`, the “hERG current change (%, negative = inhibition) at 10uM” value worked out at 0.151%. `CCOc1ccc(C(=O)COC(=O)CNC(=O)C2CCCCC2)cc1`: the “hERG current change (%, negative = inhibition) at 10uM” value is reported as -0.0501%.

`Nc1c(C(=O)C2CC2)sc2nc(-c3ccccc3)cc(C(F)(F)F)c12`: the “hERG current change (%, negative = inhibition) at 10uM” value was found to be 18.8%.

`CC1(C)O[C@@H]2C[C@H]3[C@@H]4CCC5=CC(=O)C=C[C@]5(C)[C@@]4(F)[C@@H](O)C[C@]3(C)[C@]2(C(=O)CO)O1`: the “hERG current change (%, negative = inhibition) at 10uM” value worked out at 13.7%.

For the compound `COc1c(Cl)cc(Cl)cc1C(=O)Nc1ccc(CN2CCCCC2)cc1`, the “hERG current change (%, negative = inhibition) at 10uM” value is on record as -65.1%.

Take `CCOc1ccc(S(=O)(=O)NCCC(=O)NCC(c2ccco2)N2CCCCC2)cc1` (centres unmarked): the “hERG current change (%, negative = inhibition) at 10uM” value is -17.7%.

With `Cc1cc(Cl)c(OCCOCCN2CCCC(C)C2)c(Br)c1.O=C(O)C(=O)O` (centres unmarked), the “hERG current change (%, negative = inhibition) at 10uM” value is listed as -61.8%. As for `CC1CN(C(=O)CCC(=O)NCCCN2CCN(Cc3ccccc3)CC2)c2cc(Cl)ccc2O1` (centres unmarked), the figure is -76.1%; as for `CN(CC(=O)Nc1ccc(Cl)cc1)C1CCCCC1`, -10%.

In the case of `COCn1c(-c2ccccc2)nc2ccccc21`, the “hERG current change (%, negative = inhibition) at 10uM” value is recorded as -5.43%. On to `O=C(CCNC(=O)c1ccc([N+](=O)[O-])cc1)Nc1cccc(S(=O)(=O)N2CCCCC2)c1`, for which the “hERG current change (%, negative = inhibition) at 10uM” value was -55.2%. Regarding `Cc1csc(SCC(=O)Nc2cc(S(=O)(=O)N3CCOCC3)ccc2N2CCOCC2)n1`, the “hERG current change (%, negative = inhibition) at 10uM” value is -45.8%.

For `COc1ccc(-[n+]2c(-c3ccccc3)cc(-c3ccc(C)cc3)cc2-c2ccccc2)cc1.[O-][Cl+3]([O-])([O-])[O-]`, the “hERG current change (%, negative = inhibition) at 10uM” value is recorded as -77.7%.

Turning to `Cc1ccc(SCc2cc(=O)[nH]c(N3CCCCC3)n2)cc1`, the “hERG current change (%, negative = inhibition) at 10uM” value was -8.62%.

Take `CC(=O)c1ccc(N2CCN(CC(=O)N(C3CC3)C3CCS(=O)(=O)C3)CC2)c(F)c1` (centres unmarked): the “hERG current change (%, negative = inhibition) at 10uM” value was determined as -12%. As for `Clc1ccc2c(N3CCOCC3)ccnc2c1`, the figure is -17.1%. For the compound `COc1ccccc1CNC(=O)c1ccccc1OCc1ccc(F)cc1`, the “hERG current change (%, negative = inhibition) at 10uM” value turned out to be -10%. As for `CCCCn1c(CCCNC(=O)c2ccco2)nc2ccccc21`, the figure is -40.5%; as for `CCC/C=C1/CCCOC(C(=O)NCc2cc(C)n(C)n2)(C(F)(F)F)C1` (centres unmarked), 5.48%; as for `O=C(COC(=O)C1CCN(S(=O)(=O)c2cccc3cccnc23)CC1)c1ccccc1`, 7.23%. On to `Nc1c(S(=O)(=O)c2ccccc2)c2nc3ccccc3nc2n1CCN1CCOCC1`, for which the “hERG current change (%, negative = inhibition) at 10uM” value is -38.2%. As for `CCN1/C(=C/c2ccc3cccc(C)c3[n+]2CC)Sc2ccccc21.[I-]`, the figure is -75%.

Turning to `O=C(O)Cc1ccc(NC(=O)c2ccc3c(c2)C(=O)N(CC2CCCO2)C3=O)cc1` (centres unmarked), the “hERG current change (%, negative = inhibition) at 10uM” value is 12.6%.

In the case of `O=C(c1cccc(S(=O)(=O)N2CCCC2)c1)N1CCN(c2ccccc2F)CC1`, the “hERG current change (%, negative = inhibition) at 10uM” value is recorded as -18.1%. As for `CCOC(=O)C1(Cc2cccc(OC)c2)CCN(Cc2cccn2-c2ccccn2)CC1`, the figure is -74.8%; as for `O=C(O)C(=O)O.c1ccc(CN2CCN(CCOCCOc3ccc4c(c3)CCC4)CC2)cc1`, -5.19%.

In the case of `COc1ccccc1OCC(O)CO` (centres unmarked), the “hERG current change (%, negative = inhibition) at 10uM” value was 12.4%. As for `O=C(COC(=O)/C=C/c1cccc(F)c1)Nc1ccc2[nH]c(=O)[nH]c2c1`, the figure is 9.96%.

Regarding `Cc1c(C(=O)NCc2ccccn2)sc2nc(-c3ccc(F)cc3)cn12`, the “hERG current change (%, negative = inhibition) at 10uM” value is -10.2%. As for `COc1ccc(S(=O)(=O)N(CC(=O)N2CCOCC2)c2cc(Cl)ccc2OC)cc1OC`, the figure is -16.6%; as for `Cc1cc2cc(CNC(=O)c3cccc([N+](=O)[O-])c3)ccc2[nH]1`, -25.3%. As for `CC(Oc1ccccc1)C(=O)Nc1cccc([N+](=O)[O-])c1` (centres unmarked), the figure is -22%. As for `O=C(O)/C=C/C(=O)c1ccc(O)cc1`, the figure is 2.05%; as for `COc1ccc(-n2c(/C=C/c3ccc(O)c(O)c3)nc3ccccc3c2=O)cc1`, 10.6%. As for `Cc1sc(-c2c(C#N)c(N)nc3c2CCCCCC3)cc1[N+](=O)[O-]`, the “hERG current change (%, negative = inhibition) at 10uM” value is recorded as -4.1%. As for `CC1CCN(c2cc(N3CCC(C)CC3)c([N+](=O)[O-])cc2/C=C(\C#N)c2nn(-c3ccccc3)c(N)c2C#N)CC1`, the figure is -10.2%; as for `Cc1ccc(S(=O)(=O)N(CC(O)CN(C)C)c2ccccc2)cc1.Cl` (centres unmarked), -65.6%.

For `CCOC(=O)Cc1c(C)nc2c(-c3ccccc3OC)c(C)nn2c1C`, the “hERG current change (%, negative = inhibition) at 10uM” value was -22.7%. As to `COCCNC(=O)c1cc2nc(-c3ccccc3)cc(C)n2n1`, the “hERG current change (%, negative = inhibition) at 10uM” value is reported as 7.82%. As for `CCN1CCN(CC(O)COc2ccc(C(C)=O)cc2)CC1.Cl` (centres unmarked), the figure is 2.15%. As for `CC(=O)Nc1c(O)n(C)c2ccccc12`, the figure is 13.6%. As for `CC(C)C[C@H](NC(=O)C1(c2ccccc2)CCN(C(=O)OC(C)(C)C)CC1)C(=O)N1CCC[C@H]1C(=O)O`, the figure is 9.37%. Take `COc1ccc(/C=N/NC(=O)c2ccc(F)cc2)cc1CN1CCc2cc(OC)c(OC)cc2C1C` (centres unmarked): the “hERG current change (%, negative = inhibition) at 10uM” value is -88.3%. As for `CC1CCCCN1C(=O)c1cccc(NC2=C(Cl)C(=O)N(Cc3ccccc3)C2=O)c1` (centres unmarked), the figure is -15.8%; as for `CC(=O)c1ccc(NC(=O)CNCC(c2ccccc2)N(C)C)cc1.O=C(O)C(=O)O` (centres unmarked), 2.26%; as for `COc1cc(NC(=O)c2ccccc2)ccc1NC(=O)c1cc2ccccc2o1`, 25.8%. As for `O=C(CCl)NN=C(c1ccccc1)c1ccccc1`, the figure is 0.333%; as for `COc1ccc(Cc2noc(CN3CCCN(Cc4ccc(F)cc4)CC3)n2)cc1OC`, -60.8%; as for `Cc1ccccc1Cn1cc(S(=O)(=O)c2ccc(C(C)C)cc2)c(=O)c2cc3c(cc21)OCO3`, -20.2%. As for `O=C(NCCNC(=O)c1ccccc1F)c1ccco1.O=C(O)C(=O)O`, the figure is 13.9%.

Regarding `O=C(CN1C(=O)/C(=C/c2ccco2)SC1=S)Nc1ccc(O)c(C(=O)O)c1`, the “hERG current change (%, negative = inhibition) at 10uM” value is reported as 25.2%. As for `O=C(c1ccc(F)cc1)N1CCC(N2CCCCCC2)CC1`, the figure is -26%. As for `CN1CCC(CO)(Cc2ccccc2)CC1`, the figure is 16.2%. Consider `COc1cc(CNC2CCCC2)c(Br)cc1OCc1ccccc1.Cl`, for which the “hERG current change (%, negative = inhibition) at 10uM” value is reported as -72.1%.
